Most compounds without a hit are left out; they make up all but 19% or so of the library.
HT1080 IDH1KD tx: HT-1080 IDH1 knockdown cell toxicity (counter line); Potency, µM (highest dose often 46.1 µM), for inactives: at the highest dose activity, negative = toxicity, most hits filed as cytotoxic; 2% of 360,000 active; AID 686971; HT-1080 IDH1 knockdown viability, ATP luminescence, 48 h;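 also: potency is read from the fitted curve at half-maximal effect; 0% = DMSO wells and -100% = cell-free medium wells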
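Viability of IDH1-knockdown HT-1080 fibrosarcoma cells was assessed by CellTiter-Glo after 48 h at 37 °C with titrated compound; concentration-effect curves were classified by fit quality and response size.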
DT40 TDP1 no CPT: qHTS for Inhibitors of human tyrosyl-DNA phosphodiesterase 1 (TDP1): qHTS in cells in absence of CPT; AID 686978, 2013; 15% of 420,000 active; Potency, µM (highest dose often 46.2 µM), inactives show at the top dose activity change, negative = growth inhibition, usual class: inhibitors; DT40 Tdp1-/- hTDP1 cells, no CPT, ATP luminescence, 48 h; also: potency is read from the fitted curve at half-maximal effect; nearly all actives have a fitted effect of over 55% in size
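DT40 Tdp1-/-;hTDP1 cells, no CPT (DMSO vehicle only), 400 cells/well; compounds pin-transferred; ≥48 hr, 37 °C; CellTiter-Glo 30 min RT dark, luminescence read.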
TDP1 cell CPT: growth inhibition of DT40 Tdp1-/-;hTDP1 cells with camptothecin (screen for TDP1 inhibitors); chicken DT40 Tdp1-/-;hTDP1 cells + 20 nM CPT, ATP luminescence, 48 h; Potency, µM (highest dose often 46.2 µM), for inactives: at the top dose activity change, negative = growth inhibition, most hits filed as inhibitors; 12% of 420,000 active; AID 686979; also: potency is read from the fitted curve at half-maximal effect; nearly all actives have a fitted effect of over 55% in size
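Cell growth measured by CellTiter-Glo luminescence after a minimum 48 h, 37 C compound exposure with 20 nM CPT in Tdp1-knockout DT40 cells stably expressing hTDP1, seeded 400/well; qHTS titration format.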
IL1B secr inh: blocks inflammasome-driven IL-1 beta release; AID 743279; THP-1 LPS/ATP IL-1B secretion, AlphaLISA, 16 h; hits give low values; activity change, % at 57.5 µM; 4.7% of 360,000 active; in the data active = activity change below about -50%; inconclusive = mostly about -30% to -49%
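Secreted IL-1B measured by AlphaLISA bead assay after 16 h compound exposure of THP-1 cells; compounds (final up to 57.5 uM) added 1 h before LPS (250 ng/mL) and ATP (1.25 mM) stimulation; lower signal means less secretion.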
uPA generation: cell surface uPA generation inhibition; cell surface uPA generation assay, qHTS; Potency, µM (highest dose often 38.3 µM), for the others: at the highest dose activity change, negative = inhibition, usual class: inhibitors; 0.31% of 330,000 active; active = well fitted inhibition curve with a large enough effect; inconclusive = small, poorly fitted or top-dose-only effect; inactive = no such curve, though single readings can be large or run the other way; tested in mouse RAW 264.7 cells; also: potency is read from the fitted curve at half-maximal effect; nearly all actives have a fitted effect of over 55% in size
HT1080-NT tox: kills 2HG-producing HT-1080-NT fibrosarcoma cells | 1.6% of 360,000 active | HT-1080-NT fibrosarcoma viability, CellTiter-Glo ATP luminescence, 48 h | Potency, µM (doses to about 46.1 µM), without a hit: top-dose activity, negative = less viability, actives largely listed as cytotoxic;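 also: NT is the 2HG producing partner of a matched IDH1 knockdown line; potency is read from the fitted curve at half-maximal effect; 0% = DMSO-treated cells and -100% = media-only wells without cells; nearly all actives have a fitted effect of over 55% in size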
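A 48-hour cytotoxicity screen used HT-1080-NT cells plated 2 hours before compound delivery. ATP-based CellTiter-Glo luminescence measured viability, normalized to DMSO and no-cell controls.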
An asterisk follows results filed as active; i = inactive; ? = inconclusive; nt = no result shown. Unless noted, calls follow the shape of the dose curve; as a rule, active = well fitted curve in the direction sought with a large enough effect; inconclusive = small, poorly fitted or top-dose-only effect, or another doubt; inactive = no such curve, though single readings can be large; an effect the other way counts as inactive or inconclusive. Unless noted, % is scaled to controls: 0 for no effect and ±100 for the full control effect.

SMILES | HT1080 IDH1KD tx | DT40 TDP1 no CPT | TDP1 cell CPT | IL1B secr inh | uPA generation | HT1080-NT tox
Cc1nc(N2CCCC2)c2c(C(=O)Nc3cccc(C)c3C)c(C)oc2n1 | nt | -12.6% | 2.1% | nt | nt | nt
CCc1ccc(NC(=O)CSc2nnnn2C)cc1 | -12.3% | -11.0% | 7.6% | -17.1 | -0.8% | 2.4%
CN(C(=O)CSc1nc2ccccc2[nH]1)c1ccc(F)cc1 | nt | -15.8% | -14.3% | nt | nt | nt
CCN1CCN(CCNC(=O)CCc2c(C)c3c(C)nn(-c4ccccc4)c3n(C)c2=O)CC1 | ? | ? | ? | -61.5* | 3.0% | ?
Cc1ccc(N(CC(=O)NCc2ccccn2)S(=O)(=O)c2ccccc2)cc1C | 0.2% | -24.1% | 0.6% | -0.2 | 2.8% | -0.6%
NS(=O)(=O)c1ccc(SCc2ccccc2)nc1 | -3.2% | ? | -3.9% | ? | -1.0% | 0.3%
O=C1C(Cc2ccccc2)Nc2ncnc(N3CCc4ccccc4C3)c2N1Cc1ccccc1 (configuration not stated) | -10.4% | 16.4µM* | ? | 5.0 | ? | -19.4%
Cc1ccc(NCc2nnc(SCC(=O)c3ccccc3)n2Cc2ccco2)c(C)c1 | -9.4% | 16.4µM* | ? | -10.7 | 0.2% | -3.6%
CCn1c(/C=C/Nc2ccccc2)[n+](CC)c2cc(Cl)c(Cl)cc21 | ? | 3.26µM* | 2.59µM* | 6.8 | -4.6% | -16.8%
Cc1ccc(-n2nc(C(=O)N(C)c3ccccc3Cl)c3c4ccccc4n(C)c3c2=O)cc1 | nt | 13µM* | 18.4µM* | nt | nt | nt
CCOc1cc(Br)c(C(=O)O)cc1OCC | 4.7% | -2.4% | 2.2% | -5.0 | nt | 4.0%
CCN(CC)C(=O)Cn1c(=O)n(-c2ccc(C)c(C)c2)c(=O)c2c3c(sc21)CCCCC3 | nt | -7.9% | 5.3% | nt | nt | nt
O=C(O)C1CCC(=O)N1Cc1ccccc1Cl (configuration not stated) | 8.2% | ? | -0.6% | 27.4 | -3.1% | 7.8%
COc1ccc(C(=O)CSc2nnc(-c3cc4ccccc4cc3O)n2Cc2ccco2)cc1 | ? | ? | 20.6µM* | -66.8* | nt | ?
CCn1cc(CNC(=O)c2cc(COc3ccc(F)cc3F)on2)cn1 | -0.3% | 23.1µM* | ? | 10.8 | -24.4% | 4.6%
CC(=O)n1cc([C@H]2C=C(C(=O)NCc3ccccc3)O[C@@H](OCc3ccc(CO)cc3)C2)c2ccccc21 | -19.4% | 3.26µM* | 5.8µM* | -53.3* | -11.7% | -27.1%
Cc1ccc2nc(N=C(N)N)nc(C)c2c1 | ? | 23.1µM* | ? | 0.0 | -6.6% | ?
COc1ccc(C)c2sc(N(Cc3cccnc3)C(=O)CCc3ccccc3)nc12 | nt | 14.6µM* | ? | nt | nt | nt
Cc1ccc2c(c1)c1ccc3c(c1n2C)C(=O)C=CC3=O | -1.3% | 0.581µM* | 0.517µM* | -2.9 | ? | -12.2%
COc1cccc(-c2nc(Cn3c(=O)cc(C)c4c(C)nn(-c5ccccc5)c43)c(C)o2)c1OC | nt | 9.8% | 7.9% | nt | nt | nt
FC(F)C(F)(F)Oc1cccc(Nc2nccn3c(-c4ccc5ccccc5c4)cnc23)c1 | ? | 23.1µM* | ? | 31.5 | nt | -20.0%
COC(=O)c1cc2sc(C)cc2n1Cc1cccc(OC)c1 | nt | 23.1µM* | ? | nt | nt | nt
COc1cc(N(C)C)c(OC)cc1/C=C1\C=Cc2ccccc21 | nt | 12.6µM* | ? | nt | nt | nt
COc1cccc(CN2CCN(C3CCN(c4ccccc4C)CC3)CC2CCO)c1 (configuration not stated) | -14.5% | 18.4µM* | ? | -0.5 | 4.9% | 0.6%
CCCOCCOC(=O)c1[nH]c2c(c1C)C(=O)CC(c1cc(OC)ccc1OC)C2 (configuration not stated) | 4.11µM* | 5.8µM* | 5.17µM* | -72.0* | ? | 5.8µM*
SMILES | HT1080 IDH1KD tx | DT40 TDP1 no CPT | TDP1 cell CPT | IL1B secr inh | uPA generation | HT1080-NT tox
COc1cccc(CNc2ccc([N+](=O)[O-])cc2C)c1 | -2.8% | 18.4µM* | ? | -1.1 | 3.5% | -16.0%
CCc1ccc(S(=O)(=O)NCc2cn3ccccc3n2)s1 | -1.4% | ? | ? | 17.4 | -2.6% | -2.0%
CCCC(=O)Nc1nc(C)c(-c2csc(Nc3ccccc3OC)n2)s1 | -8.8% | ? | -28.0% | -9.4 | -6.8% | -5.2%
COc1cc(-c2cc(C(=O)N(C)Cc3ccccc3)c3ccccc3n2)cc(OC)c1OC | -17.3% | 14.6µM* | 14.6µM* | -23.2 | 6.5% | -7.2%
O=C(CNC(=O)c1cccc(F)c1)N/N=C/c1ccc([N+](=O)[O-])s1 | -20.8% | 5.8µM* | 18.4µM* | 34.4 | 10µM* | -29.1%
CCOC(=O)c1nc2c(ccc3ccccc32)cc1C | 18.4% | -9.5% | 13.8% | nt | 6.3% | 20.5%
O=C(/C=C/c1ccco1)Nc1ccc(-c2nc3ccccc3[nH]2)cc1 | -22.8% | ? | -0.6% | -11.3 | -10.5% | -3.5%
COc1cccc(CNC(C)C(=O)Nc2ccc3c(c2)OCCO3)c1 (configuration not stated) | -1.4% | -10.8% | 0.4% | -60.7* | -2.9% | 0.7%
Cc1cccc(OCC(=O)Nc2ccc(-c3nc4cc(C)ccc4o3)c(O)c2)c1 | nt | ? | 14.6µM* | nt | nt | nt
COc1ccc(CCN2C(=S)N(c3ccc(Cl)cc3)C(=O)C2CC(N)=O)cc1OC (configuration not stated) | ? | 16.4µM* | 14.6µM* | -7.1 | -9.4% | -26.7%
CC1=C(C(N)=O)C(c2ccc(C)cc2)n2nc(SCc3ccccc3F)nc2N1 (configuration not stated) | nt | -13.6% | -19.6% | nt | nt | nt
FC(F)(F)c1nnc2c(Sc3ccccn3)nc3ccccc3n12 | ? | 4.61µM* | 5.17µM* | -66.0* | -10.0% | ?
O=C1CN(C(=O)COC(=O)c2ccc(Br)o2)c2ccccc2N1 | 9.3% | 3.1% | 8.8% | 14.1 | 12.0% | 5.6%
Cc1ccc2c(CN3CCN(C(=O)c4ccc(F)cc4)CC3)cc(=O)oc2c1 | nt | -61.1% | 18.4µM* | nt | nt | nt
CC1(C)CN(Cc2ccccc2)C(=O)[C@H]1CC(=O)Nc1ccccc1 | 3.7% | ? | -2.7% | 0.0 | nt | 11.3%
Nn1c(SCc2cccc3ccccc23)nnc1-c1ccco1 | ? | ? | ? | -7.3 | nt | 12.3%

Assay outcomes (PubChem BioAssay)
